High-throughput results as filed in PubChem BioAssay.
Most compounds without a hit are left out; they make up all but 7.9% or so of the library.
HT1080 IDH1KD tx: HT-1080 IDH1 knockdown cell toxicity (counter line). HT-1080 IDH1 knockdown viability, ATP luminescence, 48 h. Potency, µM (series often up to 46.1 µM), most hits filed as cytotoxic. AID 686971. actives 2% (n = 360,000)
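HT-1080-IDH1KD cells (IDH1 knocked down), 750/well in RPMI with 5% FBS, treated with compound 48 h at 37 degrees C. Viability by CellTiter-Glo luminescence, normalised to DMSO and no-cell wells; concentration-response curves classed.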
SW480 rerep: inducers of DNA re-replication in SW480 colon cancer cells | AID 624297 | SW480 DNA re-replication, Hoechst DNA content imaging, 48 h | Potency, µM (series often up to 46.1 µM), usual class: activators | actives 1.8% (n = 340,000); also: nearly all actives have a fitted effect of over 55% in size
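Treated cells incubate 48 hr (37 C, 5% CO2), are stained 40 min with Hoechst, and nuclear fluorescence is enumerated; a rise in nuclei with high DNA signal marks re-replication.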
KB-V1 cytotox: kills drug-selected multidrug resistant KB-V1 cells. KB-V1 MDR cells viability, CellTiter-Glo, 72 h. Potency, µM (series often up to 46.1 µM), hits mostly cytotoxic. actives 3.4% (n = 400,000). AID 1347076; also: nearly all actives have a fitted effect of over 60% in size
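Following 72 h at 37 degrees C with compound, KB-V1 cell viability was read by CellTiter-Glo luminescence, medium being phenol-red-free DMEM plus 10% FBS; concentration-response parameters came from normalized, curve-fitted qHTS data.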
KB-3-1 cytotox: KB-3-1 parental cell cytotoxicity; KB-3-1 viability, CellTiter-Glo ATP luminescence, 72 h; Potency, µM (top dose mostly 46.1 µM), hits mostly cytotoxic; actives 1.4% (n = 400,000); AID 1347075; also: nearly all actives have a fitted effect of over 60% in size
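Parental KB-3-1 viability, qHTS format: 72 h compound exposure, 37 °C; CellTiter-Glo; media-only wells and DMSO plates as controls; concentration-effect fits on corrected data.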
HT1080-NT tox: kills 2HG-producing HT-1080-NT fibrosarcoma cells | actives 1.6% (n = 360,000) | AID 686970 | HT-1080-NT fibrosarcoma viability, CellTiter-Glo ATP luminescence, 48 h | Potency, µM (top dose mostly 46.1 µM), usual class: cytotoxic;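 also: NT is the 2HG producing partner of a matched IDH1 knockdown line; nearly all actives have a fitted effect of over 55% in size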
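Viability by CellTiter-Glo luminescence after 48 h compound exposure at 37C of HT-1080-NT cells (750/well, RPMI, 5% FBS). % activity scaled between DMSO wells and medium-only wells, then curve-fitted and categorized by curve class.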
MCF10A rereplic: induces DNA re-replication in MCF 10a normal breast cells; MCF 10A DNA re-replication, Hoechst nuclear intensity, 48 h; Potency, µM (titrated, usually from 46.1 µM), most hits filed as activators; actives 2.9% (n = 350,000); AID 624296; also: nearly all actives have a fitted effect of over 50% in size
A number is an active result; n = inactive; u = inconclusive; x = not tested or not shown. Calls follow the shape of the dose curve; as a rule, active = well fitted curve in the direction sought with a large enough effect; inconclusive = small, poorly fitted or top-dose-only effect, or another doubt; inactive = no such curve, though single readings can be large; an effect the other way counts as inactive or inconclusive.

SMILES	HT1080 IDH1KD tx	SW480 rerep	KB-V1 cytotox	KB-3-1 cytotox	HT1080-NT tox	MCF10A rereplic
COC(=O)c1c(SC)nc2ccccc2c1OCc1cccc(C)c1	x	x	u	n	x	x
COc1cc(OC)cc(C(=O)Nc2cc3c(cc2N2CCOCC2)n(C)c(=O)n3C)c1	x	x	n	n	x	x
Clc1ccc(CN(Cc2ccccc2)C(c2cccs2)c2nnnn2C2CCCC2)cc1 (stereo not given)	n	u	u	n	n	u
COc1ccc(OCC(=O)Nc2ccc(N3CCN(C(=O)c4ccco4)CC3)cc2)cc1	n	n	n	n	n	u
COc1ccc(C2=C(C)C(=O)N(Cc3ccc(C(=O)NC(C)c4ccccc4)cc3)S2(=O)=O)cc1 (stereo not given)	x	x	n	n	x	x
FC(F)(F)c1cc(Cc2nc3ccccc3n2C(CCc2ccccc2)c2nc3ccccc3[nH]2)cc(C(F)(F)F)c1 (stereo not given)	u	x	u	n	21µM	x
C=CCNC(=O)C(=O)Nc1ccc2c(c1)N(S(=O)(=O)c1cccs1)CCC2	u	u	23.1µM	u	n	u
N#Cc1cc2ccccc2nc1SCC(=O)Nc1ccccc1N1CCOCC1	n	n	4.61µM	n	n	n
COc1c(/C=N/Nc2ccc([N+](=O)[O-])cc2[N+](=O)[O-])c(C)nn1-c1ccccc1	n	n	n	n	n	n
C[C@H](O)[C@@H]1CN2CCc3c([nH]c4ccccc34)[C@@H]2C[C@@H]1N(C)C(=O)Nc1cc(Cl)cc(Cl)c1	u	x	n	u	u	x
O=C(N/N=C/c1cc2c(cc1Cl)OCO2)c1cc(-c2ccccc2)n[nH]1	n	n	n	n	n	u
Cc1sc(NC(=O)c2cc(-c3ccc(Cl)cc3)nc3ccccc23)c(C(N)=O)c1C	n	u	n	n	n	18.4µM
CCOc1cccc(C2C=C(c3ccc4c(c3)OCO4)NC(c3ccc(Cl)cc3)N2)c1O (stereo not given)	x	x	n	10µM	x	x
Cc1ccc(C(=O)NCC(=O)N(C)Cc2ccc(Cl)cc2Cl)s1	n	n	16µM	n	n	n
COc1ccc(-c2cc(C(=O)OCC(=O)N3CCOCC3)c3ccccc3n2)cc1	n	n	u	n	n	16µM
O=c1c2ccccc2nc(SCc2cccc(F)c2)n1-c1cccc(S(=O)(=O)N2CCCC2)c1	n	n	3.3µM	n	n	n
O=C(N/N=C/c1cc(Cl)cc([N+](=O)[O-])c1O)c1ccc2c(c1)OCO2	n	18.4µM	n	u	n	u
CC(C)c1ccc(S(=O)(=O)N2CCN(C(C)C(=O)N3CCCC3)CC2)cc1 (stereo not given)	n	n	26µM	n	n	n
COC(=O)c1ccc(N2CCC(C)CC2)c(N)c1	n	u	u	n	n	21µM
CS(=O)(=O)N(CC(=O)NC1CCCCC1)Cc1ccc(Cl)cc1	n	n	n	n	n	n
N#CCCn1cc(/C=N/O)c(-c2ccc(-c3ccccc3)cc2)n1	u	u	n	u	u	13µM
COc1ccc(NC(=O)c2ccccc2SC)cc1	n	n	n	n	n	n
Cc1nn(C)c(C(=O)N2CCc3ccccc32)c1Br	n	n	u	n	n	u
CCN1C(=O)/C(=C/c2nc3ccccc3c(=O)n2-c2ccccc2)c2ccccc21	n	u	n	23µM	n	u
CN(C)Cc1ccc(-c2nc3cccc4c3n2CCNC4=O)cc1	x	u	n	18µM	x	u
SMILES	HT1080 IDH1KD tx	SW480 rerep	KB-V1 cytotox	KB-3-1 cytotox	HT1080-NT tox	MCF10A rereplic
Cc1nccn1CC(O)Cn1c2ccccc2c2ccccc21 (stereo not given)	n	n	n	n	u	21µM
Cc1cccn2c(=O)c3cc(C(=O)NCCN4CCOCC4)n(C)c3nc12	n	u	u	n	n	u
CCc1ccc(C(=O)COC(=O)c2cc([N+](=O)[O-])ccc2N2CCOCC2)cc1	8.2µM	10µM	6.5µM	u	9.2µM	4.6µM
O=S(=O)(Nc1ccc(-c2ccc(N3CCCC3)nn2)cc1)c1ccc(OC(F)(F)F)cc1	x	x	n	n	x	x
Cc1ccc(-n2c3c(c(=O)[nH]c2=O)C(NC(=O)c2ccccc2F)(C(F)(F)F)C(=O)N3)cc1C (stereo not given)	x	x	n	n	x	x
Cc1ccc2c(CN(C)Cc3ccccc3)cc(=O)oc2c1C	u	n	u	u	u	n
COc1ccc(C(=O)NNC(=S)NC(=O)c2ccc(F)cc2)cc1Br	u	n	u	n	u	n
